Source: PubChem BioAssay AID1159580 (chemical genetic matrix, 2015)
About 2,000 (36%) of roughly 5,500 compounds were called active. Not shown: some 18% with an inconclusive outcome. Rule as the data show it: active = normalized growth mostly below about 0.91 (no sharp cut-off); inconclusive = no clear call, values can overlap the other calls; inactive = mostly above about 0.92. This is one part of the list.

Assay: chemical genetic growth profiling, strain panel (AID 1159580);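 also: tested at 20 µM; growth read once vehicle control cultures reached saturation at 30 °C; 1 = growth at the plate median or of vehicle wells; lower values mean less growth of the strain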
Conditions: growth OD

Measured: normalized growth

C=C1C2CCC3(C)C(c4ccoc4)OC(=O)CC13OC1CC(OC(C)=O)C(C)(C)C(CC(=O)OC)C12C (configuration not stated)
active: S. cerevisiae deletion strains, locus YKL068W, hits give low values 1.17 [resistant] | S. cerevisiae deletion strains, locus YKL085W, strain MDH1 (second series), hits give low values 1.08 [resistant] | S. cerevisiae deletion strains, locus YKL085W, strain MDH1, hits give low values 1.08 [resistant]
inactive: S. cerevisiae deletion strains, locus YAL021C, strain ccr4, hits give low values 1.02 | S. cerevisiae deletion strains, locus YAL026C, strain drs2, hits give low values 1.01 | S. cerevisiae deletion strains, locus YAL030W, strain snc1, hits give low values 1 | S. cerevisiae deletion strains, locus YBL061C, strain skt5, hits give low values 0.993 | S. cerevisiae deletion strains, locus YBR009C, strain hhf1, hits give low values 1 | S. cerevisiae deletion strains, locus YBR021W, strain FUR4, hits give low values 1 | S. cerevisiae deletion strains, locus YBR023C, strain chs3, hits give low values 1 | S. cerevisiae deletion strains, locus YBR171W, strain sec66, hits give low values 1.01 | S. cerevisiae deletion strains, locus YBR229C, strain ROT2, hits give low values 1 | S. cerevisiae deletion strains, locus YBR231C, strain swc5, hits give low values 1.02 | S. cerevisiae deletion strains, locus YBR279W, strain paf1, hits give low values 1.01 | S. cerevisiae deletion strains, locus YCL011C, strain gbp2, hits give low values 1 | S. cerevisiae deletion strains, locus YCL016C, strain dcc1, hits give low values 1 | S. cerevisiae deletion strains, locus YCL029C, strain bik1, hits give low values 0.995 | S. cerevisiae deletion strains, locus YCL061C, strain MRC1, hits give low values 1.01 | S. cerevisiae deletion strains, locus YCL069W, strain vba3, hits give low values 1 | S. cerevisiae deletion strains, locus YCR088W, strain abp1, hits give low values 1.01 | S. cerevisiae deletion strains, locus YDL005C, strain med2, hits give low values 0.985 | S. cerevisiae deletion strains, locus YDL035C, strain GPR1, hits give low values 0.993 | S. cerevisiae deletion strains, locus YDL040C, strain nat1, hits give low values 1.01 | S. cerevisiae deletion strains, locus YDL074C, strain BRE1, hits give low values 1.02 | S. cerevisiae deletion strains, locus YDL101C, strain DUN1, hits give low values 1 | S. cerevisiae deletion strains, locus YDL185W, strain tfp1, hits give low values 0.999 | S. cerevisiae deletion strains, locus YDL192W, strain arf1, hits give low values 0.985 | S. cerevisiae deletion strains, locus YDR001C, strain nth1, hits give low values 1.01 | S. cerevisiae deletion strains, locus YDR069C, strain doa4, hits give low values 1.01 | S. cerevisiae deletion strains, locus YDR101C, strain arx1, hits give low values 1.05 | S. cerevisiae deletion strains, locus YDR137W, strain rgp1, hits give low values 0.899 | S. cerevisiae deletion strains, locus YDR159W, strain sac3, hits give low values 1.03 | S. cerevisiae deletion strains, locus YDR162C, strain NBP2, hits give low values 0.991 | S. cerevisiae deletion strains, locus YDR195W, strain ref2 1 | S. cerevisiae deletion strains, locus YDR297W, strain sur2, hits give low values 1.02 | S. cerevisiae deletion strains, locus YDR318W, strain mcm21, hits give low values 0.992 | S. cerevisiae deletion strains, locus YDR334W, strain swr1, hits give low values 1.03 | S. cerevisiae deletion strains, locus YDR335W, strain msn5, hits give low values 1 | S. cerevisiae deletion strains, locus YDR388W, hits give low values 1 | S. cerevisiae deletion strains, locus YDR392W, strain spt3, hits give low values 1.01 | S. cerevisiae deletion strains, locus YDR502C, strain sam2, hits give low values 0.994 | S. cerevisiae deletion strains, locus YEL003W, strain gim4, hits give low values 1.01 | S. cerevisiae deletion strains, locus YEL037C, strain rad23, hits give low values 1.02 | S. cerevisiae deletion strains, locus YEL061C, strain CIN8 (second series), hits give low values 1.01 | S. cerevisiae deletion strains, locus YEL061C, strain CIN8, hits give low values 1 | S. cerevisiae deletion strains, locus YER015W, strain faa2, hits give low values 1.01 | S. cerevisiae deletion strains, locus YER016W, strain bim1, hits give low values 1.01 | S. cerevisiae deletion strains, locus YER110C, hits give low values 0.99 | S. cerevisiae deletion strains, locus YER111C, strain swi4, hits give low values 0.988 | S. cerevisiae deletion strains, locus YER155C, strain BEM2 (second series), hits give low values 1.02 | S. cerevisiae deletion strains, locus YER155C, strain BEM2, hits give low values 1.01 | S. cerevisiae deletion strains, locus YER167W, strain BCK2, hits give low values 1.01 | S. cerevisiae deletion strains, locus YFR010W, strain ubp6, hits give low values 1.01 | S. cerevisiae deletion strains, locus YGL078C, strain dbp3, hits give low values 1.01 | S. cerevisiae deletion strains, locus YGL086W, strain mad1, hits give low values 0.998 | S. cerevisiae deletion strains, locus YGL167C, strain pmr1, hits give low values 1.01 | S. cerevisiae deletion strains, locus YGL173C, strain kem1, hits give low values 0.998 | S. cerevisiae deletion strains, locus YGL227W, strain vid30, hits give low values 1 | S. cerevisiae deletion strains, locus YGL240W, strain doc1, hits give low values 0.991 | S. cerevisiae deletion strains, locus YGL248W, strain PDE1, hits give low values 0.993 | S. cerevisiae deletion strains, locus YGL253W, strain hxk2, hits give low values 0.981 | S. cerevisiae deletion strains, locus YGR135W, strain pre9, hits give low values 0.983 | S. cerevisiae deletion strains, locus YGR252W, strain gcn5, hits give low values 0.923 | S. cerevisiae deletion strains, locus YHR013C, strain ard1, hits give low values 1.01 | S. cerevisiae deletion strains, locus YHR027C, strain rpn1, hits give low values 1.02 | S. cerevisiae deletion strains, locus YHR030C, strain SLT2, hits give low values 1.01 | S. cerevisiae deletion strains, locus YHR079C, strain IRE1 (second series), hits give low values 1 | S. cerevisiae deletion strains, locus YHR094C, strain hxt1, hits give low values 0.999 | S. cerevisiae deletion strains, locus YHR129C, strain ARP1, hits give low values 1.01 | S. cerevisiae deletion strains, locus YHR142W, strain chs7, hits give low values 0.99 | S. cerevisiae deletion strains, locus YHR200W, strain rpn10, hits give low values 1 | S. cerevisiae deletion strains, locus YIL066C, strain RNR3, hits give low values 1.01 | S. cerevisiae deletion strains, locus YIL073C, strain SPO22, hits give low values 0.973 | S. cerevisiae deletion strains, locus YIL125W, strain kgd1, hits give low values 0.998 | S. cerevisiae deletion strains, locus YIR030C, strain dcg1, hits give low values 0.998 | S. cerevisiae deletion strains, locus YJL092W, strain hpr5, hits give low values 1.02 | S. cerevisiae deletion strains, locus YJL095W, strain BCK1 (second series), hits give low values 1.02 | S. cerevisiae deletion strains, locus YJL095W, strain BCK1, hits give low values 1.01 | S. cerevisiae deletion strains, locus YJL115W, strain asf1, hits give low values 1.01 | S. cerevisiae deletion strains, locus YJL129C, strain trk1, hits give low values 0.969 | S. cerevisiae deletion strains, locus YJL134W, strain LCB3, hits give low values 1.01 | S. cerevisiae deletion strains, locus YJL154C, strain vps35, hits give low values 1.03 | S. cerevisiae deletion strains, locus YJL164C, strain tpk1, hits give low values 0.997 | S. cerevisiae deletion strains, locus YJL166W, strain qcr8, hits give low values 1.02 | S. cerevisiae deletion strains, locus YJL168C, strain set2, hits give low values 0.998 | S. cerevisiae deletion strains, locus YJL187C, strain SWE1 (second series), hits give low values 1 | S. cerevisiae deletion strains, locus YJR043C, strain POL32, hits give low values 1.02 | S. cerevisiae deletion strains, locus YKL160W, strain elf1, hits give low values 1.01 | S. cerevisiae deletion strains, locus YKR001C, strain vps1, hits give low values 1.02 | S. cerevisiae deletion strains, locus YKR026C, strain gcn3, hits give low values 1 | S. cerevisiae deletion strains, locus YKR091W, strain srl3, hits give low values 1 | S. cerevisiae deletion strains, locus YLL001W, strain dnm1, hits give low values 1.01 | S. cerevisiae deletion strains, locus YLL026W, hits give low values 1 | S. cerevisiae deletion strains, locus YLL041C, strain sdh2, hits give low values 1 | S. cerevisiae deletion strains, locus YLR027C, strain aat2, hits give low values 0.991 | S. cerevisiae deletion strains, locus YLR039C, strain RIC1, hits give low values 0.988 | S. cerevisiae deletion strains, locus YLR058C, strain SHM2, hits give low values 1 | S. cerevisiae deletion strains, locus YLR102C, strain apc9, hits give low values 1.01 | S. cerevisiae deletion strains, locus YLR221C, strain rsa3, hits give low values 0.995 | S. cerevisiae deletion strains, locus YLR258W, strain gsy2, hits give low values 0.994 | S. cerevisiae deletion strains, locus YLR262C, strain YPT6 (second series), hits give low values 0.972 | S. cerevisiae deletion strains, locus YLR262C, strain YPT6, hits give low values 0.933 | S. cerevisiae deletion strains, locus YLR268W, strain sec22, hits give low values 0.984 | S. cerevisiae deletion strains, locus YLR320W, strain mms22, hits give low values 1.01 | S. cerevisiae deletion strains, locus YLR342W, strain FKS1, hits give low values 0.992 | S. cerevisiae deletion strains, locus YLR357W, strain rsc2, hits give low values 1.02 | S. cerevisiae deletion strains, locus YLR370C, strain arc18, hits give low values 0.998 | S. cerevisiae deletion strains, locus YLR371W, strain rom2, hits give low values 1.01 | S. cerevisiae deletion strains, locus YLR384C, strain iki3, hits give low values 1.01 | S. cerevisiae deletion strains, locus YLR418C, strain cdc73, hits give low values 0.983 | S. cerevisiae deletion strains, locus YML016C, strain PPZ1, hits give low values 1.03 | S. cerevisiae deletion strains, locus YML032C, strain rad52, hits give low values 0.999 | S. cerevisiae deletion strains, locus YML120C, strain ndi1, hits give low values 1.01 | S. cerevisiae deletion strains, locus YML124C, strain tub3, hits give low values 0.993 | S. cerevisiae deletion strains, locus YMR058W, strain fet3, hits give low values 1.02 | S. cerevisiae deletion strains, locus YMR078C, strain ctf18, hits give low values 0.988 | S. cerevisiae deletion strains, locus YMR125W, strain sto1, hits give low values 1.01 | S. cerevisiae deletion strains, locus YMR129W, hits give low values 1 | S. cerevisiae deletion strains, locus YMR205C, strain PFK2, hits give low values 0.97 | S. cerevisiae deletion strains, locus YMR223W, strain ubp8, hits give low values 0.991 | S. cerevisiae deletion strains, locus YMR231W, strain pep5, hits give low values 1 | S. cerevisiae deletion strains, locus YMR307W, strain GAS1, hits give low values 1.03 | S. cerevisiae deletion strains, locus YNL067W, strain RPL9B, hits give low values 0.998 | S. cerevisiae deletion strains, locus YNL071W, strain lat1, hits give low values 1.01 | S. cerevisiae deletion strains, locus YNL153C, strain GIM3, hits give low values 1.02 | S. cerevisiae deletion strains, locus YNL209W, strain ssb2, hits give low values 1.02 | S. cerevisiae deletion strains, locus YNL233W, strain BNI4, hits give low values 1 | S. cerevisiae deletion strains, locus YNL248C, strain rpa49, hits give low values 1.02 | S. cerevisiae deletion strains, locus YNL250W, strain rad50, hits give low values 0.982 | S. cerevisiae deletion strains, locus YNL271C, strain bni1, hits give low values 1 | S. cerevisiae deletion strains, locus YNL298W, strain CLA4, hits give low values 0.997 | S. cerevisiae deletion strains, locus YNL307C, strain MCK1, hits give low values 0.999 | S. cerevisiae deletion strains, locus YNL322C, strain KRE1 (second series), hits give low values 1.02 | S. cerevisiae deletion strains, locus YNR049C, strain mso1, hits give low values 1.02 | S. cerevisiae deletion strains, locus YNR052C, strain pop2, hits give low values 1.01 | S. cerevisiae deletion strains, locus YOL006C, strain TOP1, hits give low values 0.984 | S. cerevisiae deletion strains, locus YOL012C, strain htz1 1.69 | S. cerevisiae deletion strains, locus YOL147C, strain pex11, hits give low values 0.999 | S. cerevisiae deletion strains, locus YOR001W, strain rrp6, hits give low values 1.03 | S. cerevisiae deletion strains, locus YOR061W, strain CKA2, hits give low values 1.01 | S. cerevisiae deletion strains, locus YOR069W, strain VPS5, hits give low values 1.01 | S. cerevisiae deletion strains, locus YOR070C, strain gyp1, hits give low values 1.02 | S. cerevisiae deletion strains, locus YOR080W, strain dia2, hits give low values 1.01 | S. cerevisiae deletion strains, locus YOR083W, strain WHI5, hits give low values 1 | S. cerevisiae deletion strains, locus YOR106W, strain vam3, hits give low values 0.999 | S. cerevisiae deletion strains, locus YOR136W, strain idh2, hits give low values 0.989 | S. cerevisiae deletion strains, locus YOR144C, strain elg1, hits give low values 1 | S. cerevisiae deletion strains, locus YOR184W, strain ser1, hits give low values 1 | S. cerevisiae deletion strains, locus YOR265W, strain rbl2, hits give low values 1.01 | S. cerevisiae deletion strains, locus YOR270C, strain vph1, hits give low values 0.951 | S. cerevisiae deletion strains, locus YOR290C, strain snf2, hits give low values 0.996 | S. cerevisiae deletion strains, locus YOR316C, strain cot1, hits give low values 1.01 | S. cerevisiae deletion strains, locus YPL051W, strain arl3, hits give low values 1.01 | S. cerevisiae deletion strains, locus YPL078C, strain atp4, hits give low values 1 | S. cerevisiae deletion strains, locus YPL106C, strain sse1, hits give low values 0.989 | S. cerevisiae deletion strains, locus YPL240C, strain hsp82, hits give low values 1.02 | S. cerevisiae deletion strains, locus YPR119W, strain clb2, hits give low values 0.998 | S. cerevisiae deletion strains, locus YPR141C, strain kar3, hits give low values 1.01 | S. cerevisiae deletion strains, locus YPR163C, strain tif3, hits give low values 0.991 | S. cerevisiae deletion strains, locus YPR167C, strain met16, hits give low values 1 | S. cerevisiae deletion strains, strain wtn01, hits give low values 0.983 | S. cerevisiae strains, strain wild type, hits give low values 1.01
